# Data: the supplement of paper PMC4466140
# Assays:
# Experiment in all cases: SPOT peptide array binding signal intensity (averaged, normalized) (arbitrary units (background-subtracted, floor 0; scale differs between SH3 domains)); higher = stronger binding of the SH3 domain to the peptide
# [1] = molecular target: AgAbp1
# How it was run: (§1)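 GST-fused SH3 domains, from four yeast species, were produced in E. coli BL21(DE3) and captured on glutathione Sepharose. Membranes of cellulose carrying synthetic 15-mer peptides, in which cysteines had been replaced by serines, were exposed to each domain at 10 μg/ml overnight at 4°C in TBS-based blocking buffer. After anti-GST antibody, an HRP anti-mouse secondary and luminol, spots were imaged and quantified using Genespotter. Binding signal is normalized and background-subtracted spot intensity, averaged over replicates, in arbitrary units that differ between domains.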
# [2] = molecular target: AgBbc1
# How it was run: as §1
# [3] = molecular target: AgBem1-D1
# How it was run: as §1
# [4] = molecular target: AgBzz1-D1
# How it was run: as §1
# [5] = molecular target: AgBzz1-D2
# How it was run: as §1
# [6] = molecular target: AgCyk3
# How it was run: as §1
# [7] = molecular target: AgFus1
# How it was run: as §1
# [8] = molecular target: AgHof1
# How it was run: as §1
# [9] = molecular target: AgHse1
# How it was run: as §1
# [10] = molecular target: AgLsb1
# How it was run: as §1
# [11] = molecular target: AgLsb4
# How it was run: as §1
# [12] = molecular target: AgMyo5
# How it was run: as §1
# [13] = molecular target: AgNbp2
# How it was run: as §1
# [14] = molecular target: AgRvs167
# How it was run: as §1
# [15] = molecular target: AgSho1
# How it was run: as §1
# [16] = molecular target: AgSla1-D1-D2
# How it was run: as §1
# [17] = molecular target: AgSla1-D3
# How it was run: as §1
# [18] = molecular target: CaAbp1-D1
# How it was run: as §1
# [19] = molecular target: CaAbp1-D2
# How it was run: as §1
# [20] = molecular target: CaBbc1
# How it was run: as §1
# [21] = molecular target: CaBem1-D1
# How it was run: as §1
# [22] = molecular target: CaBzz1-D1
# How it was run: as §1
# [23] = molecular target: CaBzz1-D2
# How it was run: as §1
# [24] = molecular target: CaCyk3
# How it was run: as §1
# [25] = molecular target: CaFus1
# How it was run: as §1
# [26] = molecular target: CaHof1
# How it was run: as §1
# [27] = molecular target: CaHse1
# How it was run: as §1
# [28] = molecular target: CaLsb1
# How it was run: as §1
# [29] = molecular target: CaLsb4
# How it was run: as §1
# [30] = molecular target: CaMyo5
# How it was run: as §1
# [31] = molecular target: CaNbp2
# How it was run: as §1
# [32] = molecular target: CaRvs167
# How it was run: as §1
# [33] = molecular target: CaRvs167-3
# How it was run: as §1
# [34] = molecular target: CaSho1
# How it was run: as §1
# [35] = molecular target: CaSla1-D1-D2
# How it was run: as §1
# [36] = molecular target: CaSla1-D3
# How it was run: as §1
# [37] = molecular target: ScAbp1
# How it was run: as §1
# [38] = molecular target: ScBbc1
# How it was run: as §1
# [39] = molecular target: ScBem1-D1
# How it was run: as §1
# [40] = molecular target: ScBzz1-D1
# How it was run: as §1
# [41] = molecular target: ScBzz1-D2
# How it was run: as §1
# [42] = molecular target: ScCyk3
# How it was run: as §1
# [43] = molecular target: ScFus1
# How it was run: as §1
# [44] = molecular target: ScHof1
# How it was run: as §1
# [45] = molecular target: ScHse1
# How it was run: as §1
# [46] = molecular target: ScLsb1
# How it was run: as §1
# [47] = molecular target: ScLsb2
# How it was run: as §1
# [48] = molecular target: ScLsb3
# How it was run: as §1
# [49] = molecular target: ScLsb4
# How it was run: as §1
# [50] = molecular target: ScMyo3
# How it was run: as §1
# [51] = molecular target: ScMyo5
# How it was run: as §1
# [52] = molecular target: ScNbp2
# How it was run: as §1
# [53] = molecular target: ScPex13
# How it was run: as §1
# [54] = molecular target: ScRvs167
# How it was run: as §1
# [55] = molecular target: ScSho1
# How it was run: as §1
# [56] = molecular target: ScSla1-D1-D2
# How it was run: as §1
# [57] = molecular target: ScSla1-D3
# How it was run: as §1
# [58] = molecular target: SpAbp1-D1
# How it was run: as §1
# [59] = molecular target: SpBbc1
# How it was run: as §1
# [60] = molecular target: SpBzz1-D1
# How it was run: as §1
# [61] = molecular target: SpBzz1-D2
# How it was run: as §1
# [62] = molecular target: SpCyk3
# How it was run: as §1
# [63] = molecular target: SpHof1
# How it was run: as §1
# [64] = molecular target: SpHof1-2
# How it was run: as §1
# [65] = molecular target: SpHof1-3
# How it was run: as §1
# [66] = molecular target: SpHse1
# How it was run: as §1
# [67] = molecular target: SpLsb1
# How it was run: as §1
# [68] = molecular target: SpLsb4
# How it was run: as §1
# [69] = molecular target: SpMyo1
# How it was run: as §1
# [70] = molecular target: SpNbp2
# How it was run: as §1
# [71] = molecular target: SpPex13
# How it was run: as §1
# [72] = molecular target: SpRvs167
# How it was run: as §1
# [73] = molecular target: SpSla1-D1-D2
# How it was run: as §1
# [74] = molecular target: SpSla1-D3
# How it was run: as §1
binder,measurement,setting,value
PPPPPPPPPPPLPQS,SPOT peptide array binding signal intensity,[1],9
same,SPOT peptide array binding signal intensity,[2],0.5
same,SPOT peptide array binding signal intensity,[3],28
same,SPOT peptide array binding signal intensity,[4],5
same,SPOT peptide array binding signal intensity,[5],1
same,SPOT peptide array binding signal intensity,[6],2
same,SPOT peptide array binding signal intensity,[7],≤ 0
same,SPOT peptide array binding signal intensity,[8],228
same,SPOT peptide array binding signal intensity,[9],≤ 0
same,SPOT peptide array binding signal intensity,[10],≤ 0
same,SPOT peptide array binding signal intensity,[11],≤ 0
same,SPOT peptide array binding signal intensity,[12],688
same,SPOT peptide array binding signal intensity,[13],2
same,SPOT peptide array binding signal intensity,[14],4.67
same,SPOT peptide array binding signal intensity,[15],≤ 0
same,SPOT peptide array binding signal intensity,[16],≤ 0
same,SPOT peptide array binding signal intensity,[17],0.5
same,SPOT peptide array binding signal intensity,[18],4.5
same,SPOT peptide array binding signal intensity,[19],3
same,SPOT peptide array binding signal intensity,[20],≤ 0
same,SPOT peptide array binding signal intensity,[21],≤ 0
same,SPOT peptide array binding signal intensity,[22],1610
same,SPOT peptide array binding signal intensity,[23],313
same,SPOT peptide array binding signal intensity,[24],≤ 0
same,SPOT peptide array binding signal intensity,[25],8.5
same,SPOT peptide array binding signal intensity,[26],0.75
same,SPOT peptide array binding signal intensity,[27],11.2
same,SPOT peptide array binding signal intensity,[28],2.25
same,SPOT peptide array binding signal intensity,[29],16
same,SPOT peptide array binding signal intensity,[30],235
same,SPOT peptide array binding signal intensity,[31],34
same,SPOT peptide array binding signal intensity,[32],2.83
same,SPOT peptide array binding signal intensity,[33],≤ 0
same,SPOT peptide array binding signal intensity,[34],≤ 0
same,SPOT peptide array binding signal intensity,[35],≤ 0
same,SPOT peptide array binding signal intensity,[36],1
same,SPOT peptide array binding signal intensity,[37],≤ 0
same,SPOT peptide array binding signal intensity,[38],1.25
same,SPOT peptide array binding signal intensity,[39],≤ 0
same,SPOT peptide array binding signal intensity,[40],9
same,SPOT peptide array binding signal intensity,[41],2
same,SPOT peptide array binding signal intensity,[42],≤ 0
same,SPOT peptide array binding signal intensity,[43],1.5
same,SPOT peptide array binding signal intensity,[44],20
same,SPOT peptide array binding signal intensity,[45],≤ 0
same,SPOT peptide array binding signal intensity,[46],≤ 0
same,SPOT peptide array binding signal intensity,[47],≤ 0
same,SPOT peptide array binding signal intensity,[48],42.5
same,SPOT peptide array binding signal intensity,[49],7
same,SPOT peptide array binding signal intensity,[50],1490
same,SPOT peptide array binding signal intensity,[51],1040
same,SPOT peptide array binding signal intensity,[52],≤ 0
same,SPOT peptide array binding signal intensity,[53],51.5
same,SPOT peptide array binding signal intensity,[54],≤ 0
same,SPOT peptide array binding signal intensity,[55],≤ 0
same,SPOT peptide array binding signal intensity,[56],≤ 0
same,SPOT peptide array binding signal intensity,[57],0.75
same,SPOT peptide array binding signal intensity,[58],12.5
same,SPOT peptide array binding signal intensity,[59],0.5
same,SPOT peptide array binding signal intensity,[60],2670
RNNRPVPPPPPMRTT,SPOT peptide array binding signal intensity,[1],9
same,SPOT peptide array binding signal intensity,[2],519
same,SPOT peptide array binding signal intensity,[3],129
same,SPOT peptide array binding signal intensity,[4],232
same,SPOT peptide array binding signal intensity,[5],117
same,SPOT peptide array binding signal intensity,[6],15
same,SPOT peptide array binding signal intensity,[7],11
same,SPOT peptide array binding signal intensity,[8],95.5
same,SPOT peptide array binding signal intensity,[9],23
same,SPOT peptide array binding signal intensity,[10],27
same,SPOT peptide array binding signal intensity,[11],131
same,SPOT peptide array binding signal intensity,[12],72.2
same,SPOT peptide array binding signal intensity,[13],59.5
same,SPOT peptide array binding signal intensity,[14],76.8
same,SPOT peptide array binding signal intensity,[15],5
same,SPOT peptide array binding signal intensity,[16],6
same,SPOT peptide array binding signal intensity,[17],21.5
same,SPOT peptide array binding signal intensity,[18],53.5
same,SPOT peptide array binding signal intensity,[19],11
same,SPOT peptide array binding signal intensity,[20],724
same,SPOT peptide array binding signal intensity,[21],108
same,SPOT peptide array binding signal intensity,[22],5240
same,SPOT peptide array binding signal intensity,[23],1310
same,SPOT peptide array binding signal intensity,[24],247
same,SPOT peptide array binding signal intensity,[25],69
same,SPOT peptide array binding signal intensity,[26],9.5
same,SPOT peptide array binding signal intensity,[27],3
same,SPOT peptide array binding signal intensity,[28],2
same,SPOT peptide array binding signal intensity,[29],541
same,SPOT peptide array binding signal intensity,[30],34
same,SPOT peptide array binding signal intensity,[31],312
same,SPOT peptide array binding signal intensity,[32],392
same,SPOT peptide array binding signal intensity,[33],1
same,SPOT peptide array binding signal intensity,[34],17
same,SPOT peptide array binding signal intensity,[35],1140
same,SPOT peptide array binding signal intensity,[36],187
same,SPOT peptide array binding signal intensity,[37],10.5
same,SPOT peptide array binding signal intensity,[38],58
same,SPOT peptide array binding signal intensity,[39],4
same,SPOT peptide array binding signal intensity,[40],453
same,SPOT peptide array binding signal intensity,[41],113
same,SPOT peptide array binding signal intensity,[42],2.5
same,SPOT peptide array binding signal intensity,[43],2.5
same,SPOT peptide array binding signal intensity,[44],21
same,SPOT peptide array binding signal intensity,[45],49.5
same,SPOT peptide array binding signal intensity,[46],27
same,SPOT peptide array binding signal intensity,[47],13.5
same,SPOT peptide array binding signal intensity,[48],1090
same,SPOT peptide array binding signal intensity,[49],500
same,SPOT peptide array binding signal intensity,[50],425
same,SPOT peptide array binding signal intensity,[51],156
same,SPOT peptide array binding signal intensity,[52],622
same,SPOT peptide array binding signal intensity,[53],1210
same,SPOT peptide array binding signal intensity,[54],2320
same,SPOT peptide array binding signal intensity,[55],99
same,SPOT peptide array binding signal intensity,[56],1300
same,SPOT peptide array binding signal intensity,[57],56.5
same,SPOT peptide array binding signal intensity,[58],15.5
same,SPOT peptide array binding signal intensity,[59],41
same,SPOT peptide array binding signal intensity,[60],2280
same,SPOT peptide array binding signal intensity,[61],28.8
same,SPOT peptide array binding signal intensity,[62],23
same,SPOT peptide array binding signal intensity,[63],22.8
same,SPOT peptide array binding signal intensity,[64],24.8
same,SPOT peptide array binding signal intensity,[65],98.2
same,SPOT peptide array binding signal intensity,[66],52
same,SPOT peptide array binding signal intensity,[67],44.2
same,SPOT peptide array binding signal intensity,[68],1450
same,SPOT peptide array binding signal intensity,[69],662
same,SPOT peptide array binding signal intensity,[70],8.5
same,SPOT peptide array binding signal intensity,[71],19.5
same,SPOT peptide array binding signal intensity,[72],1030
same,SPOT peptide array binding signal intensity,[73],134
same,SPOT peptide array binding signal intensity,[74],7
